Screens: PubChem, Buhrlage Lab, Dana-Farber Cancer Institute and Novartis Institutes for BioMedical Research (Cambridge, Mass)
USP30 inh = blocks human USP30 ubiquitin-rhodamine cleavage; Q70CQ3; purified USP30, Ub-rhodamine cleavage fluorescence; inhibition, % at 25 µM; 5.3% of 47,000 active; AID 1645860
USP17 inh = blocks human USP17 ubiquitin-rhodamine cleavage; purified USP17, Ub-rhodamine cleavage fluorescence, 3 h; inhibition, % at 50 µM; 6.5% of 47,000 active; A8MUK1
Target sequence (A8MUK1 whole entry, looked up): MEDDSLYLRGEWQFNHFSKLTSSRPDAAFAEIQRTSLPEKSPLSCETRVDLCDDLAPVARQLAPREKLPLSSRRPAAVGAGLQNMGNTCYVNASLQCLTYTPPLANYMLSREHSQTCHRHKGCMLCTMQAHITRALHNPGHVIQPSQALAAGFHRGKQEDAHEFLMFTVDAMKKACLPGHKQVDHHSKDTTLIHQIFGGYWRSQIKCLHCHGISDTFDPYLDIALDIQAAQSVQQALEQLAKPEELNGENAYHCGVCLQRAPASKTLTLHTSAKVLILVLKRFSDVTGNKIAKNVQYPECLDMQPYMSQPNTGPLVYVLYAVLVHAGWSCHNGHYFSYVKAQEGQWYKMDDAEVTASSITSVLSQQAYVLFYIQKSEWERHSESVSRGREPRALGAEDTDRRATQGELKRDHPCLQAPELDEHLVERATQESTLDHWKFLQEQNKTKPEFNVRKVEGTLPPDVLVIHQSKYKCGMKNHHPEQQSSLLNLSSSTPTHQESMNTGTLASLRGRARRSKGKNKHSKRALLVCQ
USP28 inh = human USP28 deubiquitinase inhibition | Q96RU2 | purified USP28, Ub-rhodamine cleavage fluorescence, 30 min | inhibition, % at 25 µM | 3% of 47,000 active | AID 1645857
Of the large screens only hits and unclear results are named; the others gave an inactive call. Rows were chosen to be rich in hits. Some 11% of all compounds tested hit in one or more screens of this group. Rule as the data show it: active = inhibition above about 30%; inactive = the rest.

c1ccc(CSc2ccc3nnc(-c4ccncc4)n3n2)cc1	none
CC12CCCC(O1)c1c(cc3c(c1O)C(=O)c1c(O)cc(O)cc1C3=O)O2 (centres undefined)	none
Cc1ccc(S(=O)(=O)N2CCCC2c2ccco2)cc1C (centres undefined)	none
O=[N+]([O-])c1cc(-c2nc(-c3cccnc3)no2)ccc1N1CCOCC1	none
COc1ccc(Cc2nc(-c3ccc(=O)[nH]c3)no2)cc1OC	USP28 inh 33
CC1CCN(c2nc(F)c3c(c2F)S(=O)(=O)CCN3Cc2ccccc2)CC1	USP17 inh 47.6
Cc1cccc(NC(=O)CSc2nnc(-c3ccco3)n2Cc2ccco2)c1C	none
CC1(C(=O)NC2CCCCC2)Cc2ccccc2C(=O)N1Cc1cccnc1 (centres undefined)	none
O=C(c1nnc(-c2cc(S(=O)(=O)N3CCCCCC3)c[nH]2)o1)N1CCCC1	none
Cc1ccc(CNC(=O)c2ccc(N3C(=O)C(C)CS3(=O)=O)cc2)cc1 (centres undefined)	none
CCS(=O)(=O)N1CCC2(CC1)CNc1ccc(F)cc12	none
CS(=O)(=O)N1CCCc2cc(C(=O)Nc3ccc(Oc4ccccc4)cc3)ccc21	USP28 inh 54
C[C@H](NC(=O)N1CCn2c1nc1ccccc12)C(=O)NCc1ccc(F)cc1	USP30 inh 41, USP17 inh 34
O=C(Nc1ccc(F)cc1)c1ccc(N2CCCCS2(=O)=O)cc1Cl	none
Cc1cc(C2CC(=O)Nc3c2c(C)nn3-c2nc3ccccc3[nH]2)c(C)s1 (centres undefined)	USP17 inh 50.6
c1ccc(-c2nc(N3CCN(Cc4ccc5c(c4)OCO5)CC3)c3cc(-c4ccccc4)sc3n2)cc1	none
CCS(=O)(=O)N1Cc2ccccc2CC1C(=O)Nc1nc(-c2ccccc2)c(C)s1 (centres undefined)	none
Cn1cc(C2=CCN(S(=O)(=O)c3cc(F)ccc3F)CC2)c2cccnc21	none
O=C(Nc1ccc(Cl)cc1Cl)c1ccn(COc2ccccc2F)n1	USP30 inh 44.9, USP17 inh 35.7
COc1ccc(-c2nc3cnccc3o2)cc1NC(=O)c1cccc(F)c1	USP17 inh 49
O=C(Nc1ccc(-c2ccno2)cc1)C1CCN(S(=O)(=O)c2cccnc2)CC1	none
Cc1cccc(-c2c3c(=O)n(C)c(=O)n(C)c3c3n2C(C)(C)COC3c2ccc(O)cc2)c1 (centres undefined)	none
CCc1nc2c(c(=O)c3ccccc3n2C)c(=O)n1-c1ccc(C)cc1	USP17 inh 49 (no result: USP30 inh, USP28 inh)
O=S1(=O)CCN(Cc2ccccc2)c2c(F)nc(N3CCCCC3)c(F)c21	USP17 inh 53.5
CCc1ccccc1NC(=O)N1CCC(c2nc3c(nnn3Cc3ccc(F)cc3)c(=O)[nH]2)CC1	none
Cc1ccc(C(=O)Nc2cc3c4c(c2)CC(=O)N4CCC3)cc1	USP28 inh 56 (no result: USP17 inh)
COc1ccc(CCNC(=O)[C@@H](NC(=O)N2CCn3c2nc2ccccc23)C(C)C)cc1OC	none
COc1cccc(C2C3=C(NCCN=C3c3ccccc3)C(=O)N2c2ccccc2)c1 (centres undefined)	none
CC(OC(=O)c1c2c(nc3ccccc13)CCCC2)C(=O)Nc1ccc(N(C)C)cc1 (centres undefined)	USP17 inh 40
Cc1ccccc1NC(=O)Cc1nnc(SCC(=O)Nc2cccc3ccccc23)n1C	none
COCCn1cnc2c1c(=O)n(CC(=O)Nc1cc(F)ccc1F)c(=O)n2Cc1ccccc1	none
Cc1ccccc1OCCCn1c(C2CC(=O)N(Cc3ccccc3)C2)nc2ccccc21 (centres undefined)	USP30 inh 49
CC1CCCN1C(=O)c1ncn2c1CN(C)S(=O)(=O)c1ccccc1-2 (centres undefined)	none
c1ccc(-c2nc(-c3nnn(-c4ccccc4)c3-c3ccncc3)no2)cc1	USP17 inh 51
CN1C(=O)c2cc(NC(=O)c3ccncc3)ccc2N2CCN=C12	none
CCCCCCCC1OC(=O)Cc2cc(O)c(O)c(O)c21 (centres undefined)	USP30 inh 62.9, USP17 inh 95.6, USP28 inh 94.0
O=C(NCc1ccccc1)c1cccc(Oc2nc(CN3CCCCC3)nc3sc4c(c23)CCC4)c1	none
CN(C)c1ncncc1N1CCC(C(=O)NCc2ccccc2)CC1	none
O=C(Nc1ccccc1)N1CCCN(Cc2c(F)cccc2Cl)CC1	none
CCc1nnc(NC(=O)CN(Cc2ccccc2)S(=O)(=O)c2ccc(Cl)cc2)s1	USP30 inh 55, USP17 inh 63
O=c1[nH]c2c(cnn2-c2ccccc2)c(O)c1-c1nc(-c2ccccc2)no1	none
O=C(NCCN1CCCCC1)c1[nH]nc2c1COc1ccccc1-2	none
Cc1cc(OCC(=O)Nc2ccccc2C)nc(N2CCCCCC2)n1	USP30 inh 35.6
COc1ccc(-c2cc(C(F)(F)F)n3nc(-c4ccc(C)cc4)cc3n2)cc1OC	none
CN(C)c1cc(-n2cnc(C(=O)NCc3ccc(Cl)cc3)c2)ncn1	none
CCn1nc(-n2cnnc2)c(NS(=O)(=O)c2ccc(C)cc2C)c1C	none
COCc1cc(C)nc2sc3c(c12)NC(c1ccc(NC(C)=O)cc1)N(Cc1ccccc1)C3=O (centres undefined)	USP30 inh 71.7, USP17 inh 53.0
Cc1cc(C)c2nc(N3CCCC(C(=O)NCCc4ccc(Cl)cc4)C3)sc2c1 (centres undefined)	none
CC1(C)Cc2c(sc3nc(-c4ccccc4)nc(SCC(=O)Nc4ccc(Br)cc4)c23)CO1	none
Cc1ccc(C(C(=O)NCc2ccc3c(c2)OCO3)N(C(=O)c2ccc3c(c2)OCCO3)C2CCCC2)cc1 (centres undefined)	USP17 inh 49
CC1CCN(c2ccc(N3CCC(C(=O)NC4CCCCC4)CC3)nn2)CC1	none
O=C(Cn1cc(C(=O)C2CC2)c2ccccc21)NCc1ccc2c(c1)OCO2	USP17 inh 82.5, USP28 inh 51.1
COc1cccc2c1nc(C(F)(F)F)n2C1CCN(C(=O)Cc2cnc[nH]2)CC1	none
COc1ccc(-c2noc(NCCCN3CCN(c4ccccc4)CC3)n2)cc1	none
O=C(Cc1cccc(F)c1)N1CCC(c2onc3c2CCCC3)CC1	none
O=C(COC(=O)c1ccc2ncsc2c1)Nc1ccccc1F	USP17 inh 61.3
O=C(Nc1ccccc1)N1CCC2(CN(Cc3ccc(Cl)cc3)C2)C1	none
Cc1nc(C2CCCN2C(=O)CN(C)Cc2ccccc2)no1 (centres undefined)	none (no result: USP17 inh)
CC1CCN(S(=O)(=O)c2c[nH]c(-c3nnc(C(=O)N4CCCC4)o3)c2)CC1	USP30 inh 47
Cc1ccc(-n2nnc(C(=O)Nc3ccccc3)c2C)cc1	USP17 inh 49
CCOc1cc2c(cc1OCC)C(c1cc3c(cc1Br)OCO3)NCC2 (centres undefined)	none
O=C(NCc1ccc(-c2nc3cnccc3o2)cc1)c1cc2ccccc2o1	USP17 inh 81
CN(C)c1ccc(C(=O)NCc2nnc3ccccn23)cc1	none
COc1ccc(-c2nsc(NC(=O)Cc3cccc4ccccc34)n2)cc1OC	USP28 inh 33
CC1=C(c2ccc(C)c(C)c2)S(=O)(=O)NC1=NCC(=O)NCc1ccccc1	none (no result: USP30 inh, USP28 inh)
O=C(c1cccc([N+](=O)[O-])c1)N(c1ccccn1)c1ccccn1	none
CN1[C@@H](CCC(=O)N2CCC(O)CC2)CNC(=O)[C@@H]2[C@H]1CCN2Cc1ccc(O)cc1	USP30 inh 55, USP28 inh 43
Cn1nnc2cc(C(=O)NCc3ccc(F)cc3)ccc21	none
Cc1cc(C)c(NC(=O)Cn2c(SCc3cccc(F)c3)nc3cccnc32)c(C)c1	USP30 inh 73, USP17 inh 64, USP28 inh 40
O=C(Nc1cc(F)ccc1F)c1cc(-c2cccnc2)n[nH]1	USP17 inh 57 (no result: USP30 inh, USP28 inh)
